Experimental data reported in ChEMBL document CHEMBL4513216, “Probing the Open Global Health Chemical Diversity Library for Multistage-Active Starting Points for Next-Generation Antimalarials” (ACS Infect Dis, 2020).
Out of some 69,000 compounds screened, about 8,600 (12%) showed an effect of 50% or more. The sample holds strong results, similar compounds and a random draw of the others, so the mix is not that of the screen.

Tested on: Plasmodium berghei
Test: Screen against P. berghei liver stage (PbLuc), transformed with Luciferase, at 10uM
Type: functional, HepG2
Conditions: tested at 10 uM

| Compound | INHIBITION [%] |
| --- | --- |
| O=S(=O)(Cc1cccc(Cl)c1)CC(O)Cn1cccn1 (stereo not given) | 57.5 |
| O=C(c1cc[nH]n1)N1CCOCC2(C1)CN(c1ccccc1)C(=O)CO2 (stereo not given) | -14.2 |
| O=C1CCC2(CCN(c3ncc(F)cn3)CC2)N1Cc1ccncc1 | 35.8 |
| c1nnc(Nc2cncc(C3CCCN3CC3CC3)n2)s1 (stereo not given) | 11.8 |
| OC1CCN(c2nc(-c3ccccc3)no2)CC1 | -3.74 |
| COCCN1CCn2c(CN(C)C(C)C)cnc2C1 | -8.28 |
| O=C(Cc1ccc(F)cc1)NCCNc1cc(N2CCCC2)cnn1 | 34.6 |
| Cn1cc(N2CCC3(CCCN(Cc4ccoc4)C3)C2=O)cn1 (stereo not given) | -2.72 |
| O=C(Cc1ccc(F)cc1)NCCNc1cc(N2CCCC2)ncn1 | 31.7 |
| CCc1nccn1C1CCCN(C(=O)c2cncn2-c2ccccc2)C1 (stereo not given) | 32.45 |
| COCC(=O)N1CCCn2c(CN3CCCC3)nnc2C1 | 56.6 |
| Cn1cncc1-c1nnc([C@H]2CCN(Cc3ncc[nH]3)C2)o1 | 69.6 |
| Cc1cc(C)n(C2CCCN(C(=O)c3csc(C4CC4)n3)C2)n1 (stereo not given) | 34.7 |
| NC(=O)c1cc(NC(=O)N2CCCCCC2)ccc1F | -7.9 |
| NC(=O)CSCC(=O)NCC1CCCC1 | 50.4 |
| O=C(NC1CCCC1)c1cc2c(s1)CCN2C(=O)c1ccccc1 | 55.9 |
| CCc1cc(NCCCC2CCOC2)n2nccc2n1 (stereo not given) | 48.1 |
| CCCS(=O)(=O)N1CCC(n2nc(-c3cc(C)oc3C)ccc2=O)CC1 | 68.4 |
| O=c1cc(CNCc2ccc3c(c2)OCO3)nc2ccc(Br)cn12 | 28 |
| O=C(c1cc(F)ccc1F)C1CCN(C(=O)c2cnccn2)CC1 | 3.73 |
| Cc1cc(C(=O)NC2CCC3(CCC(=O)N3C)CC2)no1 (stereo not given) | 28.4 |
| CCc1c(C)nn(CCNC(=O)c2cc(C3CC3)n[nH]2)c1C | -40.7 |
| COc1cc(C)ccc1S(=O)(=O)N[C@H]1CN(C(C)=O)C[C@@H]1C1CC1 | 55.2 |
| c1cnnc(N2CCCC(NCc3nnc(-c4ccco4)o3)C2)c1 (stereo not given) | 31.8 |
| Cc1cc(OC(F)F)c(C(=O)N2CC[C@H](O)C2)s1 | 3.58 |
| Cc1ccccc1CCC1CCCN(Cc2nnc(-c3ccco3)o2)C1 (stereo not given) | 35.6 |
| O=C(c1cocn1)N1CCC[C@]2(C[C@@H](Oc3ncccc3F)CO2)C1 | -26.5 |
| O=C(c1ncccn1)N1C[C@@H]2CN(CC3CC3)CCO[C@@H]2C1 | 31.9 |

| Compound | INHIBITION [%] |
| --- | --- |
| CN1CCCC(c2cccc(CCC(N)=O)n2)C1 (stereo not given) | -4.51 |
| Cc1nn(C)c(C)c1C1COCCN1c1ncncc1Br (stereo not given) | 57.7 |
| O=C(c1ccc(NC2CC2)nc1)N1CCC(Nc2cccnn2)CC1 | 11.6 |
| Cc1occc1C(=O)N1CCO[C@H]2[C@H](OCc3ccccn3)CC[C@@H]21 | 30.3 |
| CCCn1nccc1NC(=O)CN1CCOC(Cn2cc(C)cn2)C1 (stereo not given) | 21.9 |
| OCCN1CCOC2(CCCN(c3cccc(F)c3)C2)C1 (stereo not given) | 43.8 |
| c1cc(CN2CCOC(Cn3cccn3)C2)c2c(c1)OCCO2 (stereo not given) | 25.1 |
| CCN(C)c1ncnc2c1CCN(C(=O)c1ccoc1C)CC2 | -125 |
| Cc1nc(N2CCC(CN3CCCC3)CC2)c2cnn(C)c2n1 | 57.2 |
| O=C(COCCOc1ccccc1)N1CCCC(n2ccnc2)C1 (stereo not given) | 15.6 |
| Cc1nn(COc2cccc(F)c2)c(C)c1NC(=O)C1CC1 | 46.6 |
| CNC(=O)CCS(=O)(=O)Cc1nnnn1-c1ccccc1 | 31.2 |
| Cc1cnc(C(=O)NCc2ccnc(N(C)C)c2)cn1 | 11.6 |
| Cn1cc(CN2CCn3cc(CNC(=O)C4CCC4)nc3C2)cn1 | 14.4 |
| CC(NC(=O)Nc1cccnc1N1CCCC1)c1ccccn1 (stereo not given) | -17.9 |
| COc1ccc(-c2cn3c(n2)CO[C@@H](CNCc2ccccn2)C3)cc1 | 66.9 |
| O=C(NCCNc1ncccn1)N1CCCC1 | -0.113 |
| CCCN(C)C(=O)c1ccc2c(c1)[nH]c(=O)n2CCOCC | 3.47 |
| COc1ccc(C(C)CCNC2CCN(c3ccccn3)CC2)cc1 (stereo not given) | 53.4 |
| COc1ncccc1C(=O)N1CC(c2nc(-c3ccccn3)no2)C1 | 33.5 |
| CCCn1cc(NC(=O)c2ccc(N(C)CC)cc2)ccc1=O | 46.6 |
| CN1[C@H](CN2CCCC2)C[C@@H]2CN(C(=O)c3ccsc3)CC[C@@H]21 | 28.4 |
| CCC(C(=O)NCC1=CCCN(C)C1)c1ccccc1 (stereo not given) | 0.348 |
| O=c1[nH]nc2c(N3CCCCCC3)nccn12 | 47.4 |
| OC1CCN(c2ccnc3c(F)cc(Br)cc23)CC1 | 16.6 |
| CS(=O)(=O)c1cn[nH]c1C1CCCN1C(=O)c1cccnc1 (stereo not given) | 24.4 |
| CC(c1nc(C2CC2)no1)N(C)Cc1ccc(C#N)cc1 (stereo not given) | -4.4 |
